From PubChem BioAssay
In the library only some 19% were active in any assay of this set; here they are far more common.
HT1080NT lethal: kills 2HG-producing HT-1080-NT fibrosarcoma cells; HT-1080-NT fibrosarcoma viability, CellTiter-Glo ATP luminescence, 48 h; Potency, µM (doses to about 46.1 µM), for the others: at the highest dose activity, negative = less viability, most hits filed as cytotoxic; actives 1.6% (n = 360,000);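 also: NT is the 2HG producing partner of a matched IDH1 knockdown line; 0% = DMSO-treated cells and -100% = media-only wells without cells; nearly all actives have a fitted effect of over 55% in size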
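Read-out is CellTiter-Glo luminescence after 10 minutes at room temperature, following 48 hours' compound treatment of HT-1080-NT cells (750 cells/well, RPMI, 5% FBS, 37 degrees C).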
HT1080 IDH1KD tx: HT-1080 IDH1 knockdown cell toxicity (counter line); HT-1080 IDH1 knockdown viability, ATP luminescence, 48 h; Potency, µM (highest dose often 46.1 µM), for inactives: at the top dose activity, negative = toxicity, usual class: cytotoxic; actives 2% (n = 360,000);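 also: 0% = DMSO wells and -100% = cell-free medium wells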
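% activity derives from luminescence (CellTiter-Glo), normalised to DMSO and no-cell wells. HT-1080-IDH1KD cells, 750/well, had 48 h compound exposure at 37 °C.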
DT40 TDP1 CPT: DT40-hTDP1 cell growth loss with CPT; actives 12% (n = 420,000); Potency, µM (series often up to 46.2 µM), without a hit: top-dose activity change, negative = growth inhibition, usual class: inhibitors; AID 686979; chicken DT40 Tdp1-/-;hTDP1 cells + 20 nM CPT, ATP luminescence, 48 h; also: nearly all actives have a fitted effect of over 55% in size
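Cell growth measured by CellTiter-Glo luminescence after a minimum 48 h, 37 C compound exposure with 20 nM CPT in Tdp1-knockout DT40 cells stably expressing hTDP1, seeded 400/well; qHTS titration format.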
KB-V1 MDR tox: KB-V1 MDR subline cytotoxicity; KB-V1 MDR cells viability, CellTiter-Glo, 72 h; Potency, µM (top dose mostly 46.1 µM), usual class: cytotoxic; actives 3.4% (n = 400,000); also: nearly all actives have a fitted effect of over 60% in size
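Readout: CellTiter-Glo luminescence, 10 min after addition. Cells: KB-V1 MDR subline, 72 h at 37 degrees C with compound. Analysis: corrected, normalized data fitted to concentration-effect curves.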
DT40 TDP1 no CPT: qHTS for Inhibitors of human tyrosyl-DNA phosphodiesterase 1 (TDP1): qHTS in cells in absence of CPT. actives 15% (n = 420,000). Potency, µM (highest dose often 46.2 µM), for inactives: at the top dose activity change, negative = growth inhibition, hits mostly inhibitors. DT40 Tdp1-/- hTDP1 cells, no CPT, ATP luminescence, 48 h; also: nearly all actives have a fitted effect of over 55% in size
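Cells were dispensed at 400 per well, compounds added by pin tool, plates incubated ≥48 hr at 37 °C, then CellTiter-Glo added for 30 min at room temperature before luminescence reading. Line: DT40 Tdp1-/- complemented with hTDP1; camptothecin omitted.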
KB-3-1 tox: kills parental KB-3-1 adenocarcinoma cells; KB-3-1 viability, CellTiter-Glo ATP luminescence, 72 h; Potency, µM (top dose mostly 46.1 µM), actives largely listed as cytotoxic; actives 1.4% (n = 400,000); also: nearly all actives have a fitted effect of over 60% in size
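Here the drug-naive KB-3-1 line serves as comparator for MDR sub-line selectivity; cells received compound titrations, 72 h at 37 °C, then CellTiter-Glo readout.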
Starred values were filed as active, the others as inactive; i = inactive; ? = inconclusive; . = not tested or not shown; [ ] = another dose, or the depositor's remark. Calls follow the shape of the dose curve; as a rule, active = well fitted curve in the direction sought with a large enough effect; inconclusive = small, poorly fitted or top-dose-only effect, or another doubt; inactive = no such curve, though single readings can be large; an effect the other way counts as inactive or inconclusive. Unless noted, % is scaled to controls: 0 for no effect and ±100 for the full control effect; potency is read from the fitted curve at half-maximal effect.

SMILES	HT1080NT lethal	HT1080 IDH1KD tx	DT40 TDP1 CPT	KB-V1 MDR tox	DT40 TDP1 no CPT	KB-3-1 tox
O=C(c1ccccc1C(=O)N1CCN(c2ccccc2)CC1)N1CCN(c2ccccc2)CC1	18.2%	3.5%	?	i	?	i
CCCOc1ccc(C2C(=O)N(C3CCCCC3)CC(=O)N2CCC)cc1OC (configuration not stated)	4.3%	-12.9%	?	i	?	i
CC(=O)N1CC2(NC(=O)c3ccccc3N2)c2ccccc21 (configuration not stated)	-1.6%	0.0%	6.9%	i	-19.7%	i
CCCCN(C(=O)C1CCC(CNS(=O)(=O)c2cccc3nsnc23)CC1)c1ccccc1 (configuration not stated)	.	.	?	?	20.6µM*	?
O=[N+]([O-])c1cc(-c2cnc3ccccc3n2)ccc1Oc1ccc(Cl)cc1	-18.1%	-9.7%	18.4µM*	i	?	i
Cc1ccc(C(=O)NCC(=O)N2CCN(c3cccc(Cl)c3)CC2)s1	-15.7%	-2.5%	-23.4%	i	?	i
C#CCN1C=CC(=O)[C@@H](OC(=O)NCCC)[C@H]1c1ccccc1Br	12.6%	3.1%	-26.5%	i	-11.3%	i
COc1ccc(C(=O)N[C@H](C(=O)NCCCSc2ccccc2)C(C)C)cc1	2.7%	10.2%	-29.7%	i	?	i
C1=C(c2ccc(-c3ccccc3)cc2)Nc2ncnn2C1c1ccco1 (configuration not stated)	-6.5%	-6.3%[9.24 µM]	20.6µM*	?	16.4µM*	?
CCC/C(=C1/c2ccccc2C(=O)N1c1ccccc1)c1ccc2c(c1)OCCO2	?	?	?	?	-27.8%	?
O=C(NCCc1ccc(F)cc1)c1coc(=O)c(Br)c1	?	?	0.13µM*	i	0.92µM*	?
CC(C)CCNC(=O)c1ccc(Cn2c(SCC(=O)NC(C)C)nc3ccccc3c2=O)cc1	.	.	?	i	?	i
COc1ccc(OCc2cccc(C(=O)O)c2)cc1	?	?	?	18.4µM*	?	?
CCCn1c2ccccc2c2cnn(CC(=O)NCCCN3CCN(c4ccccc4)CC3)c(=O)c21	18.4µM*	?	?	i	20.6µM*	i
CC(CN1CCC(n2nccc2NC(=O)CCCc2ccccc2)CC1)c1ccccc1 (configuration not stated)	7.7%	-14.8%	?	i	?	i
O=C(Nc1ccccc1OC(=O)c1ccc(Cl)cc1)c1ccc(Cl)cc1	-24.7%	1.1%	?	?	16.4µM*	i
O=c1[nH]ncc(N/N=C\c2cccnc2)c1Cl	-0.6%	2.4%	-15.4%	?	0.6%	i
Cc1cccc(OCCCCn2c(C3CC(=O)N(c4ccccc4Cl)C3)nc3ccccc32)c1 (configuration not stated)	.	.	3.66µM*	i	?	?
COc1ccc(S(=O)(=O)N2CCCC2c2cccs2)cc1 (configuration not stated)	1.4%	0.1%	5.8µM*	i	8.2µM*	i
O=C(NCC(c1ccc2c(c1)OCO2)N1CCN(c2ccccc2)CC1)c1ccccc1F (configuration not stated)	.	.	7.31µM*	.	11.6µM*	.
Cc1nc2ccccc2c(=O)n1-c1ccc(NC(=O)c2cccc([N+](=O)[O-])c2)cc1	.	.	18.4µM*	i	20.6µM*	i
CCOC(=O)c1c(C)[nH]c(C)c1S(=O)(=O)N1CCC(C(=O)Nc2ccccn2)CC1	.	.	-1.6%	?	1.0%	i
COC(=O)CC/C(O)=C1\C(=O)CC(C)(C)CC1=Nc1ccccc1OC	-17.1%	?	23.1µM*	?	?	?
CCCCNS(=O)(=O)c1ccc(S(=O)(=O)NCc2ccncc2)cc1	?	2.0%[9.24 µM]	4.11µM*	i	7.31µM*	?
OCc1ccccc1OCCCOc1cccc2cccnc12	-11.4%	6.1%	-1.2%	?	-10.1%	i
